Compounds with a hit are over-represented: about 2.4% of the library has one in this group of screens.
Pol eta inh-1 – blocks human DNA polymerase eta activity; Q9Y253; recombinant Pol eta, fluorescent DNA replication assay; Potency, µM (top dose mostly 114 µM), for inactives: at the highest dose activity change, negative = inhibition, usual class: inhibitors; actives 1.2% (n = 390,000); AID 588591; note: % is set by controls: 0 for no effect and ±100 for the full control effect
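Pol eta (10 nM) was preincubated with compounds for 15 min at room temperature, after which fluorescent replication substrate (50 nM final) was added to start the reaction. Fluorescence was read kinetically at 0 and 10 min.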
POLB inh – inhibitors of human DNA polymerase beta; P06746; Pol beta primer extension/strand displacement, fluorescence kinetic; Potency, µM (titrated, usually from 114 µM), for inactives: top-dose activity change, negative = inhibition, usual class: inhibitors; actives 1.3% (n = 340,000); AID 485314; note: % is set by controls: 0 for no effect and ±100 for the full control effect
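Enzyme-only controls used 10 nM Pol beta; buffer lacking enzyme served as negative control. Compound preincubated 15 min, then 50 nM substrate added; 0 and 10 min reads at room temperature.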
POLI inh – inhibitors of human DNA polymerase iota. Q9UNA4. AID 588590. actives 1% (n = 390,000). Pol iota fluorescent replication assay, 10 min. Potency, µM (titrated, usually from 115 µM), inactives show top-dose activity, negative = inhibition, hits mostly inhibitors
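Pol iota at 10 nM preincubated 15 min with compounds at room temperature; reaction started with fluorescent substrate, 50 nM final. Fluorescence read kinetically at 0 and 10 min; buffer-only wells as negative control.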
Pol kappa inh-1 – DNA polymerase kappa (human) inhibition; Potency, µM (top dose mostly 107 µM), inactives show at the highest dose activity, negative = inhibition, usual class: inhibitors; Q9UBT6; AID 588579; purified Pol kappa, fluorescent DNA synthesis assay, 10 min; actives 0.53% (n = 400,000); note: % is set by controls: 0 for no effect and ±100 for the full control effect
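Activity was followed as the change in fluorescence between reads at 0 and 10 min after starting the reaction with 50 nM substrate. Beforehand, 10 nM polymerase had been preincubated with compound for 15 min at room temperature.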
WRN inhibitor – inhibitors of human WRN helicase | Potency, µM (highest dose often 114 µM), inactives show top-dose activity change, negative = inhibition, hits mostly inhibitors | WRN helicase unwinding, fluorescent forked duplex, kinetic | actives 0.46% (n = 360,000) | AID 651768 | Q14191; note: % is set by controls: 0 for no effect and ±100 for the full control effect; nearly all actives have a fitted effect of over 55% in size
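WRN at 20 nM final was preincubated with compound for 15 min at room temperature; reaction started with 100 nM forked duplex oligonucleotide carrying fluorophore and quencher plus 2 mM ATP (final). Unwinding followed kinetically by red fluorescence (ex 525/em 598 nm).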
FEN1 inh-1 – inhibitors of human flap endonuclease 1; P39748; Recombinant FEN1 flap cleavage, fluorescence, 15 min; Potency, µM (titrated, usually from 114 µM), for inactives: at the highest dose activity change, negative = inhibition, actives largely listed as inhibitors; actives 0.35% (n = 390,000); note: % is set by controls: 0 for no effect and ±100 for the full control effect; nearly all actives have a fitted effect of over 65% in size
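Steps: FEN1 (10 nM) dispensed; compound added by pin tool; 15 min at room temperature; substrate added to 50 nM final; reads at 0 min and 15 min; data normalized and fitted (four-parameter Hill).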
TbPGK inh – TbPGK inhibition, hit validation | actives 79% (n = 500) | Potency, µM (top dose mostly 57.5 µM), for inactives: top-dose activity change, negative = inhibition, hits mostly inhibitors | shares compounds with Pol kappa inh-1 | TbPGK coupled GAPDH assay, Kinase-Glo luminescence; note: % is set by controls: 0 for no effect and ±100 for the full control effect; nearly all actives have a fitted effect of over 65% in size
POLI cherry-pick – Confirm cherry-picked inhibitors of human polymerase iota. shares compounds with Pol kappa inh-1. Pol iota primer extension, TAMRA/BHQ fluorescence. Potency, µM, actives largely listed as inhibitors. actives 77% (n = 1,500)
Pol kappa inh-2 – Pol kappa (human) inhibition, cherry-pick confirmation; actives 76% (n = 920); Potency, µM, usual class: inhibitors; purified Pol-kappa, fluorescent strand-displacement substrate; shares compounds with Pol eta inh-1
Pol eta inh-2 – Pol eta (human) inhibition, cherry-pick confirmation. shares compounds with Pol eta inh-1. Pol eta primer extension, TAMRA/BHQ fluorescence, 10 min. Potency, µM, hits mostly inhibitors. actives 64% (n = 2,600)
FEN1 inh-2 – confirmation of human FEN1 inhibitors; Potency, µM, actives largely listed as inhibitors; FEN1 flap cleavage, TAMRA/BHQ2 fluorogenic DNA substrate; AID 720498; shares compounds with FEN1 inh-1; actives 79% (n = 880); note: nearly all actives have a fitted effect of over 60% in size
An asterisk follows results filed as active; [ ] = another dose, or the depositor's remark. Calls come from the whole dose curve; as a rule, active = well fitted curve in the direction sought with a large enough effect; inconclusive = small, poorly fitted or top-dose-only effect, or another doubt; inactive = no such curve, though single readings can be large; an effect the other way counts as inactive or inconclusive. Potency is the fitted concentration of half-maximal effect.

Results for COc1ccc(-c2oc3ccccc3c(=O)c2OCC(=O)O)cc1 ?
Pol eta inh-1: 3%; POLB inh: 1%; POLI inh: 35%; Pol kappa inh-1: -12%; WRN inhibitor: 5%; FEN1 inh-1: 0%

How did O=C(NCc1cccc(F)c1)c1ccc(CS(=O)c2ccccc2Cl)o1 (configuration not stated) do in these assays?
Pol eta inh-1: -19%; POLB inh: 22%; POLI inh: 48%; Pol kappa inh-1: 3%; FEN1 inh-1: -1%

Results for Cc1ccc(NC(=O)CN2C(=O)N/C(=C/c3ccccc3OCc3cccc(C(=O)O)c3)C2=O)cc1 ?
Pol eta inh-1: 25µM*; POLB inh: 35µM*; POLI inh: 20µM*; Pol kappa inh-1: inconclusive; WRN inhibitor: 50µM*; FEN1 inh-1: 71µM*; TbPGK inh: 16µM*; POLI cherry-pick: 42*; Pol eta inh-2: inconclusive; FEN1 inh-2: 76*

What do the screens show for `CCOc1ccccc1NC(=O)C(CC)n1c(C(=O)OC)cc2occc21` (configuration not stated)?
Pol eta inh-1: -23%; POLB inh: 25%; POLI inh: 5%; Pol kappa inh-1: 6%; FEN1 inh-1: inconclusive

What do the screens show for `Nc1cccn2c(-c3ccc(Cl)cc3)cnc12`?
Pol eta inh-1: -14%; POLB inh: -1%; POLI inh: 16%; Pol kappa inh-1: -9%; WRN inhibitor: -8%[57.1 µM]; FEN1 inh-1: -25%

Results for Oc1cc2c(cc1O)C1c3ccc(O)c(O)c3OCC1(O)C2 (configuration not stated) ?
Pol eta inh-1: 7.1µM*; POLB inh: 13µM*; POLI inh: 7.9µM*; Pol kappa inh-1: 0.18µM*; WRN inhibitor: 28µM*; FEN1 inh-1: 35µM*; TbPGK inh: 5.8µM*; POLI cherry-pick: 24*; Pol eta inh-2: 27*; FEN1 inh-2: inconclusive

What do the screens show for `NC(=S)n1[nH]c(-c2ccc([N+](=O)[O-])cc2)c(N=Nc2cccc([N+](=O)[O-])c2)c1=O`?
Pol eta inh-1: 28µM*; POLB inh: 0%; POLI inh: inconclusive; Pol kappa inh-1: inconclusive; WRN inhibitor: inconclusive; FEN1 inh-1: 45µM*; TbPGK inh: 13µM*; POLI cherry-pick: 67*; Pol eta inh-2: 48*; FEN1 inh-2: 43*

Results for O=C(O)CCNc1cc(N2CCN(C(=O)c3ccco3)CC2)c2noc3c2c1C(=O)c1ccccc1-3 ?
Pol eta inh-1: 3.2µM*; POLB inh: 18µM*; POLI inh: inconclusive; Pol kappa inh-1: 13µM*; WRN inhibitor: 18µM*; FEN1 inh-1: 32µM*; TbPGK inh: 21µM*; POLI cherry-pick: 17*; Pol kappa inh-2: inconclusive; Pol eta inh-2: 6.7*; FEN1 inh-2: 30*

Results for COc1ccc(CNC(=O)Cn2c(=O)n3nc(-c4cccc(F)c4)nc3c3ccccc32)cc1OC ?
Pol eta inh-1: 3%; POLB inh: 25%; POLI inh: -3%; Pol kappa inh-1: -4%[60.1 µM]; FEN1 inh-1: -5%

Results for COC(=O)[C@]1(C)CCC[C@]2(C)c3ccc(C(C)C)cc3C(=O)CC12 (some centres not stated) ?
Pol kappa inh-1: -12%[60.1 µM]

Results for Cc1ccc(NC(=O)CN2C(=O)N/C(=C\c3cccn3-c3cccc(-c4nn[nH]n4)c3)C2=O)cc1 ?
POLI cherry-pick: 27*; Pol kappa inh-2: 21*; Pol eta inh-2: 76*; FEN1 inh-2: 67*

How did Cc1ccc(NC(=O)c2cc3c([nH]c2=O)CC(C)(C)CC3=O)c(C)c1 do in these assays?
Pol eta inh-1: -1%; POLB inh: 0%; POLI inh: 13%; Pol kappa inh-1: 1%; FEN1 inh-1: 19%

What do the screens show for `CN1/C(=C\C=C2/SC(=S)NC2=O)C(C)(C)c2ccccc21`?
Pol eta inh-1: 79µM*; POLB inh: 22µM*; POLI inh: 28µM*; Pol kappa inh-1: 45µM*; WRN inhibitor: 28µM*; FEN1 inh-1: inconclusive; POLI cherry-pick: 75*; Pol kappa inh-2: 38*; Pol eta inh-2: 76*; FEN1 inh-2: 67*

How did O=C(O)C(c1ccccc1)N1C(=O)/C(=C\c2ccc(-c3ccc(Br)cc3)o2)SC1=S (configuration not stated) do in these assays?
Pol eta inh-1: inconclusive; POLB inh: inconclusive; POLI inh: 11µM*; Pol kappa inh-1: inconclusive; WRN inhibitor: inconclusive; FEN1 inh-1: 20µM*; POLI cherry-pick: 42*; Pol eta inh-2: 27*; FEN1 inh-2: 76*

How did CN(CCC#N)C(=O)COC(=O)c1c2c(nc3ccccc13)/C(=C\c1ccco1)CC2 do in these assays?
Pol eta inh-1: 11µM*; POLI inh: 4µM*; Pol kappa inh-1: 22µM*; WRN inhibitor: inconclusive; FEN1 inh-1: 50µM*; POLI cherry-pick: 17*; Pol eta inh-2: 34*; FEN1 inh-2: 67*

What do the screens show for `COc1ccc(-c2nn(-c3ccccc3)cc2/C=C2/SC(=S)N(CCC(=O)O)C2=O)c(C)c1`?
Pol eta inh-1: 32µM*; POLB inh: 32µM*; POLI inh: inconclusive; Pol kappa inh-1: inconclusive; WRN inhibitor: -21%; FEN1 inh-1: inconclusive; POLI cherry-pick: 75*; Pol eta inh-2: inconclusive; FEN1 inh-2: 67*

What do the screens show for `O=C1CC(c2ccco2)CC(O)=C1C=Nc1ccccc1-c1ccccc1` (configuration not stated)?
Pol eta inh-1: -4%; POLB inh: -5%; POLI inh: inconclusive; Pol kappa inh-1: -3%; WRN inhibitor: -7%[57.1 µM]; FEN1 inh-1: -11%
